Only some compounds are listed: those with a hit (about 8.1% of all), similar ones and a draw of the others.
SW480 rerep = A quantitative high throughput screen for small molecules that induce DNA re-replication in SW480 colon adenocarcinoma cells; actives 1.8% (n = 340,000); AID 624297, 2012; SW480 DNA re-replication, Hoechst DNA content imaging, 48 h; Potency, µM (top dose mostly 46.1 µM), for the others: top-dose re-replication activation, most hits filed as activators; further: % of control where 0% means no effect; nearly all actives have a fitted effect of over 55% in size
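Compounds, transferred as 23 nL by pin tool, were incubated with cells for 48 hr; DNA content per nucleus was then quantified by Hoechst staining and fluorescence plate imaging.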
MCF10A rereplic = A quantitative high throughput screen for small molecules that induce DNA re-replication in MCF 10a normal breast cells. MCF 10A DNA re-replication, Hoechst nuclear intensity, 48 h. Potency, µM (series often up to 46.1 µM), without a hit: at the top dose activity, positive = re-replication, usual class: activators. actives 2.9% (n = 350,000). AID 624296, 2012; further: % of control where 0% means no effect; nearly all actives have a fitted effect of over 50% in size
KB-3-1 cytotox = qHTS assay for MDR1-selective chemotherapeutics: Primary screen using the parental adenocarcinoma cell KB-3-1; Potency, µM (doses to about 46.1 µM), usual class: cytotoxic; KB-3-1 viability, CellTiter-Glo ATP luminescence, 72 h; AID 1347075, 2019; actives 1.4% (n = 400,000); further: on the % scale 0 is the no-effect control and ±100 the full control effect; nearly all actives have a fitted effect of over 60% in size
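Here the drug-naive KB-3-1 line serves as comparator for MDR sub-line selectivity; cells received compound titrations, 72 h at 37 °C, then CellTiter-Glo readout.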
ELG1 repair inh = qHTS screen for small molecules that inhibit ELG1-dependent DNA repair in human embryonic kidney (HEK293T) cells expressing luciferase-tagged ELG1; Potency, µM (doses to about 46.1 µM), for inactives: at the top dose activity change, negative = inhibition, actives largely listed as inhibitors; actives 2.3% (n = 330,000); HEK293T ELG1-luciferase reporter, luminescence, 16 h; DNA damage induced by 5-fluorouridine; further: on the % scale 0 is the no-effect control and ±100 the full control effect; nearly all actives have a fitted effect of over 55% in size
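Overnight (16 hr) co-exposure of 2,000 cells/well to 5-fluorouridine and compound at 37 °C preceded detection. Luciferase was quantified via ONE-Glo luminescence; loss of signal denotes inhibition.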
KB-V1 cytotox = qHTS assay for MDR1-selective chemotherapeutics: Primary screen using the drug-selected MDR subline cells KB-V1 | KB-V1 MDR cells viability, CellTiter-Glo, 72 h | Potency, µM (titrated, usually from 46.1 µM), most hits filed as cytotoxic | actives 3.4% (n = 400,000) | AID 1347076, 2019; further: on the % scale 0 is the no-effect control and ±100 the full control effect; nearly all actives have a fitted effect of over 60% in size
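Luminescent ATP read-out (CellTiter-Glo, 10 min) measures survival of drug-selected KB-V1 MDR cells after 72 h, 37 degrees C compound exposure. Medium: phenol-red-free DMEM, 10% FBS. Values from fitted concentration-response curves.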
* hit, by the source's call. The call rests on the fitted dose curve; in most records, active means well fitted curve in the direction sought with a large enough effect; inconclusive means small, poorly fitted or top-dose-only effect, or another doubt; inactive means no such curve, though single readings can be large; an effect the other way counts as inactive or inconclusive. Potency means the concentration at half of the fitted maximal effect.

How did NC(=O)C1(Nc2ccc(Br)cc2)CCCC1 do in these assays?
SW480 rerep: -7%; MCF10A rereplic: -30%; KB-3-1 cytotox: inactive; KB-V1 cytotox: inactive

Results for CCCCCn1c(N(C)Cc2ccccc2)nc2c1c(=O)[nH]c(=O)n2C ?
SW480 rerep: 1%; MCF10A rereplic: 1%; KB-3-1 cytotox: inactive; ELG1 repair inh: -22%; KB-V1 cytotox: inactive

Results for COC(=O)c1ccc(COc2ccccc2/C=N/O)o1 ?
SW480 rerep: 1.8µM*; MCF10A rereplic: -24%; KB-3-1 cytotox: inactive; ELG1 repair inh: inconclusive; KB-V1 cytotox: inactive

What do the screens show for `O=C(c1cccc(-c2cncc3nccn23)c1)N1CCOCC1`?
KB-3-1 cytotox: inactive; KB-V1 cytotox: inactive

Results for COc1cc(-c2nc(-c3ccccc3)c(-c3cccs3)[nH]2)cc(OC)c1O ?
SW480 rerep: -4%; MCF10A rereplic: inconclusive; KB-3-1 cytotox: inconclusive; ELG1 repair inh: inconclusive; KB-V1 cytotox: 21µM*

Results for O=C(C[n+]1cccc2cc(Cl)ccc21)c1ccc2ccccc2c1 ?
KB-3-1 cytotox: inconclusive; KB-V1 cytotox: inactive

Results for O=C(Nc1ccccc1)Nc1nc(-c2ccc(F)cc2)cs1 ?
SW480 rerep: 2%; MCF10A rereplic: 5%; KB-3-1 cytotox: inactive; ELG1 repair inh: 17%; KB-V1 cytotox: inactive

What do the screens show for `COC(=O)c1c(C)[nH]c(C(=O)/C=C/c2ccc(C)cc2)c1C`?
SW480 rerep: -3%; MCF10A rereplic: inconclusive; KB-3-1 cytotox: inactive; ELG1 repair inh: inconclusive; KB-V1 cytotox: inactive

Results for COc1cc2c(NC3CCN(C)CC3)nc(N3CCCN(C)CC3)nc2cc1OCCCCN ?
KB-3-1 cytotox: inconclusive; KB-V1 cytotox: inactive

How did N#C/C(=N\Nc1ccc(F)cc1)C(=O)C1CC1 do in these assays?
SW480 rerep: 22%; MCF10A rereplic: inconclusive; KB-3-1 cytotox: inactive; ELG1 repair inh: inconclusive; KB-V1 cytotox: inactive

What do the screens show for `O=[N+]([O-])c1cc(CN2CCN(c3cccc(C(F)(F)F)c3)CC2)c2cccnc2c1O`?
SW480 rerep: inconclusive; MCF10A rereplic: 8%; KB-3-1 cytotox: 3.7µM*; ELG1 repair inh: inconclusive; KB-V1 cytotox: inconclusive

How did CC1CCCCN1S(=O)(=O)c1ccc(S(=O)(=O)NCCc2ccncc2)cc1 (stereo unspecified) do in these assays?
SW480 rerep: -18%; MCF10A rereplic: 0%; KB-3-1 cytotox: inactive; ELG1 repair inh: -17%; KB-V1 cytotox: 21µM*

What do the screens show for `O=C1CCc2cc(NS(=O)(=O)c3ccc(Cl)cc3)cc3c2N1CC3`?
SW480 rerep: 1%; MCF10A rereplic: 15%; KB-3-1 cytotox: inactive; ELG1 repair inh: inconclusive; KB-V1 cytotox: inactive

Results for Cc1ccc(/C=C2\CCC3=C2OC(N)=C(C#N)C3c2ccc(C)cc2)cc1 (stereo unspecified) ?
SW480 rerep: 11µM*; MCF10A rereplic: 2.9µM*; KB-3-1 cytotox: inactive; ELG1 repair inh: inconclusive; KB-V1 cytotox: inactive

What do the screens show for `CCCN(CCC)S(=O)(=O)c1ccc(N2CCCC2=O)c([N+](=O)[O-])c1`?
SW480 rerep: -5%; MCF10A rereplic: 1%; KB-3-1 cytotox: inactive; ELG1 repair inh: inconclusive; KB-V1 cytotox: 21µM*

Results for CCOC(=O)c1ccc(S(=O)(=O)N2CCN(C)CC2)cc1 ?
SW480 rerep: -22%; MCF10A rereplic: 5.2µM*; KB-3-1 cytotox: inactive; ELG1 repair inh: 9%; KB-V1 cytotox: inactive

Bioassay records from PubChem BioAssay.
